# Sampled rows, rich in hits. Any-hit rate of the full collection: about 13%.
# HCV inh: blocks hepatitis C virus | Huh7.5.1 HCVcc-Cre infection, luciferase reporter, 44 h | Potency, µM (series often up to 41.8 µM), hits mostly inhibitors | 3.4% of 340,000 active
#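 Reporter virus HCVcc-Cre (~0.5 moi) infects cells exposed to compound; seeding density 1,000 cells/well with 4 h settling beforehand. Luminescence, 15 sec read, taken 44 h post-infection following a 15 min RT substrate incubation.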
# Pf growth 48h: inhibits P. falciparum growth in the first generation, 48 h. P. falciparum luciferase growth in erythrocytes, 48 h. Potency, µM (top dose mostly 28.7 µM), most hits filed as inhibitors. 5.9% of 310,000 active. AID 504832
#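 Cell-based growth assay: transgenic P. falciparum expressing firefly luciferase, cultured in red cells within RPMI 1640 containing 0.5% w/v Albumax, 24 mM bicarbonate and gentamycin. A drop in luciferase activity indicates inhibition.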
# Pf growth 96h: P. falciparum growth inhibition at 96 hours; Potency, µM (top dose mostly 28.7 µM), hits mostly inhibitors; 6.9% of 320,000 active; AID 504834; P. falciparum luciferase reporter growth, 96 h
#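 Readout is luminescence from an integrated firefly luciferase in P. falciparum. Red cells, 2% hematocrit and 0.05% parasitemia final, were cultured with compound through two parasite generations (96 hours) at 37 C, 5% CO2.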
# HCMV inh: blocks human cytomegalovirus replication. 4.5% of 410,000 active. HFF cells, HCMV-luciferase reporter, 72 h; stronger effect = lower value. activity change, negative = inhibition, % at 57.5 µM; in the data active = activity change below about -60%; inconclusive = no clear call, values can overlap the other calls; inactive = above about -39%
#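 Compounds were evaluated in HFFs infected with an HCMV luciferase reporter virus (MOI 1 PFU/cell). Luciferase in lysates collected 72 h post infection served as the replication measure.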
# A number is an active result; . = inactive; ? = inconclusive; / = no result given; [ ] = another dose, or the depositor's remark. Unless noted, calls come from the whole dose curve; as a rule, active = well fitted inhibition curve with a large enough effect; inconclusive = small, poorly fitted or top-dose-only effect, or another doubt; inactive = no such curve, though single readings can be large or run the other way.
SMILES,HCV inh,Pf growth 48h,Pf growth 96h,HCMV inh
CC(C)CC(=O)n1nc(-c2ccco2)nc1NCc1ccc(Cl)cc1,/,/,/,.
O=C1NC[C@@H](Cc2ccc(O)cc2)N(CCCCC2CCCCC2)C1=O,/,/,/,.
CC(=C/c1ccccc1)/C=N/N1CCN(Cc2ccc(C)cc2)CC1,.,.,.,.
CCOC(=O)c1sc2ccc(S(=O)(=O)N3CCOCC3)cc2c1N,.,.,.,-62
O=C(c1cccnc1)N1CCCc2ccccc21,/,.,.,.
Nc1c(C(=O)Nc2ccc(Cl)c(C(F)(F)F)c2)sc2nc3c(cc12)N1CCC3CC1,/,/,/,-93.1
COc1ccc(N(C)S(=O)(=O)c2cccc(C(=O)Nc3ccc(-n4cnnn4)cc3)c2)cc1,?,10µM,?,?
COc1ccc(C(=O)N/C(=C\c2cn(C)c3ccccc23)C(=O)N2CCN(C)CC2)cc1,.,?,.,.
Cc1ccc2nc(C3CCN(S(=O)(=O)c4ccc5ccccc5c4)CC3)[nH]c2c1,?,?,?,-79.8
CCC(=Nc1ccc2c(c1)CCC2)c1c(O)n(C2CCCCC2)c(=O)[nH]c1=O,.,/,?,-85
COC(=O)c1[nH]c2ccc(Br)cc2c1NC(=O)CN1CCCc2ccccc21,?,?,10.4µM,.
COc1ccc(-c2c(C)c3ccc(O)c(CN4CCCC4)c3oc2=O)cc1,/,/,/,.
COC(=O)c1ccc(/C=C/c2c(-c3ccc(OC)cc3)oc3ccc(N4CCOCC4)cc23)cc1,.,?,3.7µM,.
Cc1ccc(C(=O)c2sc3c(c2N)c(=O)[nH]c(=O)n3CCc2ccccc2)cc1,.,?,9.3µM,.
CC(C)[C@H]1CN=C2N(CCNC(=O)CCC3CCCCC3)[C@H](Cc3ccc(O)cc3)CN21,.,9.3µM,?,.
Cc1sc2nc(SCC(=O)NCc3ccco3)n(-c3ccccc3)c(=O)c2c1C,.,.,.,.
CCn1c(SCC(=O)Nc2ccccc2)nnc1-c1ccc(S(=O)(=O)N2CCOCC2)cc1,.,5.2µM,?,.
Cc1nc(N2CCN(Cc3ccccc3)CC2)nc2c1CCC2,?,?,.,?
COC(=O)c1ccc(NC(=O)C(=O)N2CCN(C(=S)Nc3ccc(C)cc3)CC2)cc1,?,.,0.37µM,.
CCCCn1c2ccc(F)cc2c2nnc(SCCN3CCCCC3)nc21,?,?,.,.
CCn1cc(CN(C)S(=O)(=O)c2cccc([N+](=O)[O-])c2)cn1,.,.,?,.
Cn1c(=O)c2c(nc(SCC(=O)Nc3ccccc3F)n2Cc2ccccc2F)n(C)c1=O,/,/,/,.
O=C(Nc1ccc(C(F)(F)F)cc1)C1CCCN(c2cnccn2)C1 (centres undefined),/,/,/,.
CC(=O)Nc1ccc(NC(=O)c2nc(SCc3ccccc3C)ncc2Cl)cc1,/,/,/,.
COCCNC(=O)CCn1c(=O)c2cc(OC)c(OC)cc2n(CC(=O)Nc2ccccc2OC)c1=O,/,/,/,.
SMILES,HCV inh,Pf growth 48h,Pf growth 96h,HCMV inh
NC(=O)Cc1nc(-c2ccccc2)cs1,.,.,?,.
COc1ccccc1N1CCN(c2ncnc3onc(C)c23)CC1,/,/,/,.
CSc1nc(-c2ccccc2)cc(C)c1C#N,10µM,.,.,.
COc1ccc(Cl)cc1NC(=O)CSc1cn(CC(=O)N2CCCCCC2)c2ccccc12,/,/,/,.
Cc1cc(C(=O)c2ccccc2)c(NC(=O)CN2CCOCC2)s1,.,.,.,.
O=C(/C=C/c1ccccc1)N1CCN(c2ccc([N+](=O)[O-])c(N3CCOCC3)c2)CC1,?,?,10µM,.
COC1C(C)OC(OC2CC(C)(O)Cc3cc4c(c(O)c32)C(=O)c2c(O)cc3c(c2C4=O)OC2OC3(C)C(O)C(N(C)C)C2O)C(OC)C1(C)OC (centres undefined),4µM,/,/,-98
CCN(CC)C1=N/C(=C\c2ccc(OC)cc2)C(=O)N1c1ccccc1,?,.,.,-74
COc1cccc(NC(=O)c2cc(CN3CCOCC3)on2)c1,/,/,/,.
O=C1C(Cl)=C(N2CCCCCC2)C(=O)N1c1ccccc1Cl,.,.,.,.
Cc1cc(C)c(S(=O)(=O)NCCc2sc3nc(-c4ccc(F)cc4)nn3c2C)c(C)c1,/,/,/,-60
CN(c1ccccc1)P(=O)(N(C)c1ccccc1)N(C)c1ccccc1,.,?,?,-86.4
CC(C)COC(=O)CCNc1n[nH]c(=O)[nH]c1=O,.,.,9.3µM,.
COc1ccc(NS(=O)(=O)c2ccc(N3CCCCC3)c(N)c2)cc1,2.8µM,.,?,?
COc1ccc(Nc2nccc3c2cc(-c2ccccc2OC)n3C)cc1OC,/,/,/,-90
O=c1[nH]c2ccc(N/C(=N/S(=O)(=O)c3ccccc3)c3ccccc3)cc2[nH]1,.,.,4.15µM,.
O=C(c1cccc(Cl)c1)N1CCCC(c2ccc(Cl)cc2)=N1,7.9µM,?,3.7µM,.
CCCCNCc1cc(Br)c(OCC(=O)N2CCOCC2)c(OC)c1,.,.,.,.
C=CCn1c(SCC(=O)c2ccc(O)c(O)c2)nnc1-c1cccc(C)c1,?,.,.,.
CC(C)(C)c1ccc(C(=O)NNC(=S)NC(=O)c2cccnc2)cc1,?,13µM,?,?
O=C(O)c1ccc(NC2=C(N3CCOCC3)C(=O)c3ccccc3C2=O)cc1,.,.,.,.
CC(C)N(Cc1nc(-c2ccccc2)no1)C(=O)C(Cl)(Cl)Cl,?,1.9µM,.[1.15 µM],.
Cc1ccc(CNC(=O)CCSCc2cccc(F)c2)cc1,.,.,.,-62
CCC1CCCCN1C(=O)CCNS(=O)(=O)c1ccc2c(c1)oc(=O)n2C (centres undefined),.,?,2.3µM,.
O=[N+]([O-])c1ccc(N2N=C(c3ccccc3)CC2c2ccccc2O)cc1 (centres undefined),/,?,?,-63
SMILES,HCV inh,Pf growth 48h,Pf growth 96h,HCMV inh
COc1ccc(C(=O)/C=C/Nc2ccc(S(=O)(=O)Nc3cccc(C(C)=O)c3)cc2)cc1,11µM,?,?,-72
COC(=O)C[C@H]1C=C[C@H](NC(=O)C2CCOCC2)[C@@H](CO)O1,/,/,/,.
COc1ccccc1OCC(=O)N(Cc1nc(-c2ccc(Cl)cc2)no1)C(C)C,?,/,4.1µM,.
COc1ccc(-c2cc3cc(OC)c(OC)cc3c(C)n2)cc1,14µM,.,?,.
CCCCCCCCCCCCOCCOCCOCCOCCOCCOCCOCCOCCOCCO,/,?,11µM,/
CC(=O)c1cccc(NC(=O)C(Sc2ncnc3ccccc23)c2ccccc2)c1 (centres undefined),?,12µM,4.7µM,.
COc1cc(Cl)c(NC(=O)c2cc(S(=O)(=O)N3CCCCC3)c[nH]2)c(OC)c1,/,/,/,.
C[N+](C)(C)CC[N+]1(C)Cc2c(Cl)c(Cl)c(Cl)c(Cl)c2C1,/,.,0.239µM,/
CN1CCN(C(=O)C2CCC(CNS(=O)(=O)c3cccc4cccnc34)CC2)CC1 (centres undefined),.,/,?,.
CN(Cc1ccccc1)C(=O)c1ccc(NC(=O)Cc2cccc(NC(=O)C3CCCN(C(=O)C4CCCC4)C3)c2)cc1 (centres undefined),.,12µM,.,.

# Bioassay records: PubChem, National Center for Advancing Translational Sciences (NCATS)
